Test results as given in PubChem BioAssay (NCATS).
Inconclusive results are not listed. Activity calls are given as the source filed them. The call rests on the fitted dose curve; in most records, active means well fitted cell-killing curve with a large enough effect; inconclusive means small, poorly fitted or top-dose-only effect, or effect the other way; inactive means flat fitted curve, though single readings scatter.

system: Tov112D; assay: Primary qHTS to identify gynecologic anti-cancer compounds using libraries of approved drugs and bioactive compounds (AID 1345084); settings: Gynecologic cancer cell panel viability, ATPlite luminescence, 48 h; series mostly up to 57.5 µM; activity change, negative = cytotoxicity: at the top concentration; further: nearly all actives have a fitted effect of over 55% in size
Outline: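 ATP-based viability (ATPlite), 1,000 cells/well, 16 h pre-incubation, 48 h compound at 37 C, 5% CO2, 15 min RT before read.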
On the % scale 0 is the no-effect control and ±100 the full control effect.

| Compound | activity change, negative = cytotoxicity |
| --- | --- |
| CCNCc1nc2c(N)nc3ccccc3c2n1CC(C)(C)O | 0.165% (inactive) |
| CC(=O)O[C@]1(C(C)=O)CC[C@H]2[C@@H]3C[C@H](C)C4=CC(=O)C=C[C@]4(C)[C@@]3(F)[C@@H](O)C[C@@]21C | -3.39% (inactive) |
| CS(=O)(=O)N(CC(=O)NCC1CC1)c1cc(C(F)(F)F)ccc1Cl | 1.91% (inactive) |
| CC(C)CC(=O)O[C@@H]1OC=C(CO[C@@H]2O[C@H](CO)[C@@H](O)[C@H](O)[C@H]2O)[C@H]2[C@@H]3O[C@H]3[C@@](O)(CO)[C@@H]12 | 2.78% [at 25.3 µM] (inactive) |
| CNC12CC3C[C@@](C)(C1)C[C@](C)(C3)C2 | 7.12% (inactive) |
| C=CC(C)(O)C(O)CC1C(C)(O)C(O)C(O)C2C(C)(C)CCCC21C (centres undefined) | 5.03% [at 38.5 µM] (inactive) |
| N#C[C@@H]1CCCN1C(=O)CNC12CC3CC(CC(O)(C3)C1)C2 | 0.594% (inactive) |
| CC(C)(O)/C=C/CC(C)(O)C1C(O)CC2(C)C3CCC4C(C)(C)C(=O)CCC4(C)C3CCC12C (centres undefined) | 6.59% [at 25.3 µM] (inactive) |
| CC1OC2OC(=O)C3(C)CC4=C(CO)C5=C(CC(=O)C4(C)C(C1=O)C23)C(C)(C)OC(=O)C5 (centres undefined) | -5.38% [at 25.3 µM] (inactive) |
| C[C@@H]1C(=O)O[C@H](C)[C@H]1CC(=O)[C@](C)(O)[C@H]1CC[C@@]2(O)C3=CC(=O)[C@@H]4C[C@@H](O)[C@@H](O)C[C@]4(C)C3CC[C@]12C (some centres undefined) | 0.266% [at 25.3 µM] (inactive) |
| C=C[C@H]1[C@H](O[C@@H]2O[C@H](CO)[C@@H](O)[C@H](O)[C@H]2O)OC=C(C(=O)OC)[C@H]1C/C=C(/C=O)[C@@H]1C(C(=O)OC)=CO[C@@H](O[C@@H]2O[C@H](CO)[C@@H](O)[C@H](O)[C@H]2O)[C@@H]1C=C | 7.26% [at 25.3 µM] (inactive) |
| Cc1cc2c(c(=O)[nH]1)OC(C(O)CC(C)C)O2 (centres undefined) | -13.5% (inactive) |
| CC(C)=CCC/C(C)=C/Cc1ccc(O)c(C2OC(=O)c3cc(C(=O)O)cc(O)c32)c1O (centres undefined) | -11.6% [at 25.3 µM] (inactive) |
| NC(=O)C(CCC(F)(F)F)N(Cc1ccc(-c2ncon2)cc1F)S(=O)(=O)c1ccc(Cl)cc1 (centres undefined) | -10.9% (inactive) |
| COc1cc(C)c(C(=O)O[C@H]2[C@@H](OC(C)=O)[C@H](n3ccc(=O)[nH]c3=O)O[C@@H]2CO)c(OC)c1 | 5.12% [at 25.3 µM] (inactive) |
| CC1=C(CCC(C)CC(=O)O)[C@@]2(C)CCCC(C)(C)C2CC1=O (some centres undefined) | 11.1% [at 38.5 µM] (inactive) |
| C[C@@H]1O[C@@H](O[C@H]2[C@H](O)[C@@H](O)[C@H](OC3CCC4(C)C5CCC(C)(C(CO)OC6OC(CO)C(O)C(O)C6O)CC5=CCC4C3(C)C)O[C@@H]2CO)[C@H](O)[C@H](O)[C@H]1O (some centres undefined) | -2.96% [at 25.3 µM] (inactive) |
| CC1(C)CCCC2(C)C=C(C(=O)O)C(O)CC12 (centres undefined) | 5.21% (inactive) |
| CC12CCC3c4ccc(OC5OC(C(=O)O)C(O)C(O)C5O)cc4CCC3C1CCC2O (centres undefined) | 5.27% (inactive) |
